{"source": "the supplement of paper PMC11417369", "note": "Over roughly 25,000 sequences, “ln(normalized median fluorescence intensity)” has its median near 6.7; the highest 2% begin near 10. For the sample, the highest values were picked, then their nearest neighbours and some sequences at random.", "data": [{"tested_on": "PfHDP1 homeodomain (GST-tagged)", "experiment": "gcPBM binding intensity (ln(normalized median fluorescence intensity)); higher = stronger DNA binding", "in_short": "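An Agilent 4 × 180k array of primer-extended double-stranded 36-bp intergenic genomic probes, with negative controls, was incubated for 1 h with GST-tagged P. falciparum DNA-binding domains expressed in E. coli. Alexa488 anti-GST antibody detected bound protein, scanned at 488 nm. Binding intensity is the highest Masliner-normalised natural-log median intensity across replicate spots of either probe orientation.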", "values": [{"sequence": "AAAAAATATAGATGCACACACAAAAAAACAAATTAA [CACACA_site6718]", "gcPBM binding intensity (ln)": 8.71}, {"sequence": "ATATATCATATTATAGTGCATTTATAATAATATTAT", "gcPBM binding intensity (ln)": 8.51}, {"sequence": "TTAATATGTTTAACCATTTTACATAAATTGATTTGT [CACACA_negctrl_site1100]", "gcPBM binding intensity (ln)": 6.3}, {"sequence": "TTATAATTTAATAAATGTACATAAATAATATACATA [XGTACX_site7271]", "gcPBM binding intensity (ln)": 6.14}, {"sequence": "ATTCTATATATGTGCACACAAAAGATATATATATAT [CACACA_site2124]", "gcPBM binding intensity (ln)": 11.4}, {"sequence": "AGGATATGCAGACACACACACATATAGATTTATATA [CACACA_site7100]", "gcPBM binding intensity (ln)": 6.6}, {"sequence": "GAATAAATATTAAATGTGCACTTGAATAGATGTAAA", "gcPBM binding intensity (ln)": 9.88}, {"sequence": "TTAATTATATTATGCACACACAATTGGAAAAAAAAT [CACACA_site1958]", "gcPBM binding intensity (ln)": 10.2}, {"sequence": "GCACTAAAAAAATAAACACACAGATTTATATAATAT [CACACA_site1381]", "gcPBM binding intensity (ln)": 6.5}, {"sequence": "GGTATTTTCACATATAGTACACAAAAATAAAATAAA [XGTACX_site2139]", "gcPBM binding intensity (ln)": 6.68}, {"sequence": "TTCATGCTTATATGTGCACACACAAAAGAAAAGAAA [CACACA_site1656]", "gcPBM binding intensity (ln)": 10.8}, {"sequence": "TAACTTCAAAAATCTTGTACATAAATATATAAAACA [XGTACX_site8574]", "gcPBM binding intensity (ln)": 6.29}, {"sequence": "ATATTTTACAAATGCACACATAATTTTTTTTTTTTT [CACACA_site2763]", "gcPBM binding intensity (ln)": 10.5}, {"sequence": "ATATATCTATAAAAGGCTTCCCACTTTTTTTGTCAA [TGCATGCA_negctrl_site332]", "gcPBM binding intensity (ln)": 6.39}, {"sequence": "TAGTATTATTATTATGCACACAAAAATATTTATACA [CACACA_site9219]", "gcPBM binding intensity (ln)": 10.4}, {"sequence": "TCAATTAGACGAAAATGTACATATGTATATATTTTT [XGTACX_site5027]", "gcPBM binding intensity (ln)": 6.25}, {"sequence": "TTCTTAATATTGCATGCACACTATATAATAATTGAA [CACACA_site4720]", "gcPBM binding intensity (ln)": 9.18}, {"sequence": "ACAGGAAAAAACAATTGTACATGTATATATATATAT [XGTACX_site7677]", "gcPBM binding intensity (ln)": 9.16}, {"sequence": "AAAAAAATAGTCTTCTTGCACTTTTTAATTTATTTT", "gcPBM binding intensity (ln)": 6.7}, {"sequence": "TTCATATTATAGTGCACACAAAAATATATATATGGT [CACACA_site2855]", "gcPBM binding intensity (ln)": 10.4}, {"sequence": "ATTTATATAAAGAATGTACACACAGAAATGCACCCA [CACACA_site8715]", "gcPBM binding intensity (ln)": 10.7}, {"sequence": "ATCTAAAAATTTTACGCACACAAGTAAAAAAAAAAA [CACACA_site2485]", "gcPBM binding intensity (ln)": 7.14}, {"sequence": "CATATGTATATGACTACACACAAGGGTGTACCTATA [CACACA_site6670]", "gcPBM binding intensity (ln)": 6.34}, {"sequence": "ATATATATTTTTTAAACACACACATAAATATTTGTG [CACACA_site8936]", "gcPBM binding intensity (ln)": 6.94}, {"sequence": "ATTTATTTATACAAAGTGCAATATTTTGTTAAAGTC [GTGCAC_site9618]", "gcPBM binding intensity (ln)": 8.15}, {"sequence": "AAAATGCATTTGATGTGTACGCATTATAAAGAACAA [XGTACX_site4203]", "gcPBM binding intensity (ln)": 7.39}, {"sequence": "ATATAAATATAGTGTGCACACACATAATATATATAT [CACACA_site8713]", "gcPBM binding intensity (ln)": 10.7}, {"sequence": "ATAATATTCGAGTGTGCACACAAACATACATATATA [CACACA_site3396]", "gcPBM binding intensity (ln)": 11.1}, {"sequence": "AATATTTATGGGTGCACACAAACATACATATATATA [CACACA_site3395]", "gcPBM binding intensity (ln)": 10}, {"sequence": "TATATATATTTTTATGCACACACAAAGAAAATTTTC [CACACA_site8931]", "gcPBM binding intensity (ln)": 10.1}, {"sequence": "GATAATAATAAACAACCACACACAAAAAAACAAAAA [CACACA_site9074]", "gcPBM binding intensity (ln)": 7.01}, {"sequence": "TTTTTTTAAATTATATGTACATAATTTTAATTTTAT [XGTACX_site5086]", "gcPBM binding intensity (ln)": 6.43}, {"sequence": "GAGGTACATTAATTAGTGCATTAAAATTTTTATCCT", "gcPBM binding intensity (ln)": 9.85}, {"sequence": "ATATCAAACTAGAATGTGCGCATGCATTCAAGTTTT", "gcPBM binding intensity (ln)": 6.54}, {"sequence": "AAAAGGAGAAATATTGCACACGTGCAAAATGGTATG [CACACA_site4300]", "gcPBM binding intensity (ln)": 11}, {"sequence": "TCTAGGAAAAATTATAGTACACAAAAATATATATAT [XGTACX_site4136]", "gcPBM binding intensity (ln)": 7.95}, {"sequence": "TATTATAATATATTTGTGCACATAATACCTCCGCTA [GTGCAC_site9570]", "gcPBM binding intensity (ln)": 10.9}, {"sequence": "GCCAATAAAGATGTGGTGCATTATATATATATATAT", "gcPBM binding intensity (ln)": 10.7}, {"sequence": "CGCGAACATACATACACACACATATATATATCTGTA [CACACA_site4277]", "gcPBM binding intensity (ln)": 6.98}, {"sequence": "AATAAATGGAAAAGGTGTACACAAAAAAAAGGGAAA [XGTACX_site4956]", "gcPBM binding intensity (ln)": 7.54}, {"sequence": "TTTAATTTTCGGTGTGCACACAACTATGAGTTTTTA [CACACA_site3034]", "gcPBM binding intensity (ln)": 11.2}, {"sequence": "AAGAGAAAAATATGGTTGCACTAAAAATATATATTT", "gcPBM binding intensity (ln)": 8.26}, {"sequence": "TTTTTTTTTGTTAAAGTGCATATATTAAATTTTCCT [GTGCAC_site9677]", "gcPBM binding intensity (ln)": 7.82}, {"sequence": "TCATATGTATAAATTAGTACATATTTAATGGATATA [XGTACX_site3298]", "gcPBM binding intensity (ln)": 6.26}, {"sequence": "AAAGGATTTATACTAGTGCAAAAATATAAAAATATA", "gcPBM binding intensity (ln)": 9.12}, {"sequence": "ACAATGAGGATATATACACACATACATTAAAAAAAT [CACACA_site6955]", "gcPBM binding intensity (ln)": 6.71}, {"sequence": "CTTGTCATTTTGCACACACACATGTATAGGTTATTA [CACACA_site7431]", "gcPBM binding intensity (ln)": 10.9}]}]}
